Data taken from PubChem BioAssay (EPA / NIEHS).
Activity calls are given as the source filed them. How the source made its calls: active means hit-call score of the fitted dose curve at least 0.9, where 1 is the maximum; inactive means score below 0.9.

Experiment: APR_HepG2_MitoMass_24hr: Apredica 24-hour HepG2 Assay for Mitochondrial Mass (AID 2282912)
Conditions: high-content imaging, actives raise or lower the signal
Outline: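 HepG2, 24 hr dosing, 10 concentrations 0.39–200 uM in duplicate, DMSO 0.5% final. MitoTracker Red CMXRos 250 nM, 30 min pre-fix; 3.7% formaldehyde fix. Imaging-based fluorescence intensity; gain/loss fit vs DMSO baseline.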
In the case of `CCn1nc(C)c2c1C(=O)NCC(c1ccc(O)cc1)=N2`, the outcome was “inactive”.
In the case of `NC(=O)NN=Cc1ccc([N+](=O)[O-])o1`, the outcome was “inactive”.
For `Cn1c(=O)c2[nH]cnc2n(C)c1=O`, the outcome was “inactive”.
For `c1ccc2cc3ccccc3cc2c1`, the outcome was “inactive”.
With `c1ccc2ncccc2c1` the outcome was “inactive”.
For `CCCCOC(=O)c1ccccc1`, the outcome was “inactive”.
With `CCCCCCCCN(C)C` the outcome was “inactive”.
With `CCCCC(CC)C(=O)OCCOCCOCCOC(=O)C(CC)CCCC` (centres undefined) the outcome was “inactive”.
In the case of `C[C@]12C=CC(=O)C=C1CC[C@H]1[C@@H]3C[C@@H](O)[C@](O)(C(=O)CO)[C@@]3(C)C[C@H](O)[C@@]12F`, the outcome was “inactive”.
In the case of `O=C(O)c1cccc(C[C@@H]2COc3ccc(OCc4nc5cc(F)ccc5s4)cc3[C@@H]2O)c1`, the AC50 was 156 µM (active).
In the case of `OC(Cn1cncn1)(Cn1cncn1)c1ccc(F)cc1F`, the outcome was “inactive”.
For `OCCOCCOCCO`, the outcome was “inactive”.
In the case of `CCCCN1C(=O)[C@@H]([C@H](O)C2CCCCC2)NC(=O)C12CCN(Cc1ccc(Oc3ccc(C(=O)O)cc3)cc1)CC2`, the outcome was “inactive”.

Experiment: APR_HepG2_p53Act_24hr: Apredica 24-hour HepG2 Assay for p53 Activation (AID 2282913);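 further: p53 protein immunofluorescence averaged per cell in HepG2 with Hoechst nuclei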
Conditions: high-content imaging, actives raise or lower the signal
Outline: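 HepG2 cells exposed 24 hr to compounds at 0.39–200 uM (10 concentrations, duplicate), final DMSO 0.5% v/v. After formaldehyde fixation and Triton permeabilization, p53 was immunolabeled (sheep anti-p53, Cy5 secondary) with Hoechst 33342 nuclear counterstain, then imaged by high-content fluorescence microscopy.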
For `CCn1nc(C)c2c1C(=O)NCC(c1ccc(O)cc1)=N2`, the outcome was “inactive”.
In the case of `NC(=O)NN=Cc1ccc([N+](=O)[O-])o1`, the outcome was “inactive”.
For `Cn1c(=O)c2[nH]cnc2n(C)c1=O`, the outcome was “inactive”.
For `c1ccc2cc3ccccc3cc2c1`, the outcome was “inactive”.
In the case of `c1ccc2ncccc2c1`, the outcome was “inactive”.
For `CCCCOC(=O)c1ccccc1`, the outcome was “inactive”.
With `CCCCCCCCN(C)C` the outcome was “inactive”.
In the case of `CCCCC(CC)C(=O)OCCOCCOCCOC(=O)C(CC)CCCC` (centres undefined), the outcome was “inactive”.
With `C[C@]12C=CC(=O)C=C1CC[C@H]1[C@@H]3C[C@@H](O)[C@](O)(C(=O)CO)[C@@]3(C)C[C@H](O)[C@@]12F` the outcome was “inactive”.
For `O=C(O)c1cccc(C[C@@H]2COc3ccc(OCc4nc5cc(F)ccc5s4)cc3[C@@H]2O)c1`, the AC50 was 97.2 µM (active).
In the case of `OC(Cn1cncn1)(Cn1cncn1)c1ccc(F)cc1F`, the outcome was “inactive”.
With `OCCOCCOCCO` the outcome was “inactive”.
With `CCCCN1C(=O)[C@@H]([C@H](O)C2CCCCC2)NC(=O)C12CCN(Cc1ccc(Oc3ccc(C(=O)O)cc3)cc1)CC2` the outcome was “inactive”.

Experiment: APR_HepG2_CellCycleArrest_72hr: Apredica 72-hour HepG2 Assay for Cell Cycle Arrest (AID 2282914)
Conditions: high-content imaging, actives raise or lower the signal
Outline: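 HepG2 cells were exposed to compounds at 0.39–200 uM (0.5% v/v DMSO final, duplicates) for 72 hr, fixed in 3.7% formaldehyde, permeabilized and stained with Hoechst 33342. Nuclear DNA content was quantified by high-content imaging; gain or loss of signal was fitted bidirectionally against DMSO.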
In the case of `CCn1nc(C)c2c1C(=O)NCC(c1ccc(O)cc1)=N2`, the outcome was “inactive”.
For `NC(=O)NN=Cc1ccc([N+](=O)[O-])o1`, the AC50 was 56.7 µM (active).
In the case of `Cn1c(=O)c2[nH]cnc2n(C)c1=O`, the outcome was “inactive”.
For `c1ccc2cc3ccccc3cc2c1`, the AC50 was 110 µM (active).
For `c1ccc2ncccc2c1`, the outcome was “inactive”.
In the case of `CCCCOC(=O)c1ccccc1`, the outcome was “inactive”.
For `CCCCCCCCN(C)C`, the outcome was “inactive”.
With `CCCCC(CC)C(=O)OCCOCCOCCOC(=O)C(CC)CCCC` (centres undefined) the AC50 was 79.2 µM (active).
For `C[C@]12C=CC(=O)C=C1CC[C@H]1[C@@H]3C[C@@H](O)[C@](O)(C(=O)CO)[C@@]3(C)C[C@H](O)[C@@]12F`, the outcome was “inactive”.
In the case of `O=C(O)c1cccc(C[C@@H]2COc3ccc(OCc4nc5cc(F)ccc5s4)cc3[C@@H]2O)c1`, the AC50 was 64 µM (active).
With `OC(Cn1cncn1)(Cn1cncn1)c1ccc(F)cc1F` the outcome was “inactive”.
With `OCCOCCOCCO` the outcome was “inactive”.
With `CCCCN1C(=O)[C@@H]([C@H](O)C2CCCCC2)NC(=O)C12CCN(Cc1ccc(Oc3ccc(C(=O)O)cc3)cc1)CC2` the outcome was “inactive”.
